# A549 viability = counter-screen for Nrf2 inhibitors: cytotoxicity in A549 cells. A549 ARE-Fluc cells, CellTiter-Fluor viability, 18-24 h. Potency, µM (highest dose often 46 µM), for inactives: at the highest dose activity change, negative = cytotoxicity, actives largely listed as inhibitors. 390,000 tested, 0.16% active. AID 504648; further: on the % scale 0 is the no-effect control and ±100 the full control effect
#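 A549 ARE-Fluc cells in 5% FBS OPTI-MEM, 5000 cells/well, rested 2 h then exposed to compounds in concentration-response for 18-24 h at 37 °C. Viability by CellTiter-Fluor fluorescence (Ex 405/Em 525) after 30 min; luciferase luminescence (BugLite, 15 min, RT) read afterwards.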
# Nrf2 block = blocks Nrf2 signaling | 360,000 tested, 2.1% active | A549 ARE-Fluc reporter, luciferase luminescence, 18-24 h | Potency, µM (top dose mostly 46 µM), for the others: top-dose activity change, negative = inhibition, most hits filed as inhibitors | AID 504444; further: on the % scale 0 is the no-effect control and ±100 the full control effect; nearly all actives have a fitted effect of over 60% in size
#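 In this cell-based qHTS, ARE-driven firefly luciferase in A549 cells reports Nrf2 activity; the luminescent signal after BugLite lysis is the measured value, with a prior CellTiter-Fluor read for cell health.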
# ELG1 DNA repair = blocks ELG1-dependent DNA repair in HEK293T cells | Potency, µM (top dose mostly 46.1 µM), without a hit: at the highest dose activity change, negative = inhibition, actives largely listed as inhibitors | HEK293T ELG1-luciferase reporter, luminescence, 16 h; DNA damage induced by 5-fluorouridine | 330,000 tested, 2.3% active | AID 504467; further: on the % scale 0 is the no-effect control and ±100 the full control effect; nearly all actives have a fitted effect of over 55% in size
#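 Step one: seed 2,000 cells per well. Step two: pin-transfer compound or DMSO alongside 5-fluorouridine. Step three: incubate 16 hr, 37 °C, 5% CO2. Step four: add ONE-Glo, wait 30 min, read luminescence.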
# mIDH1 inhibitor = inhibitors of human mutant IDH1 R132H; Potency, µM (series often up to 76.6 µM), for the others: at the highest dose activity change, negative = inhibition, hits mostly inhibitors; 390,000 tested, 0.093% active; AID 602179; IDH1-R132H enzyme, NADPH consumption, diaphorase/resazurin fluorescence; O75874; further: on the % scale 0 is the no-effect control and ±100 the full control effect; nearly all actives have a fitted effect of over 65% in size
# Target sequence (O75874 whole entry R132H, stated change not applied): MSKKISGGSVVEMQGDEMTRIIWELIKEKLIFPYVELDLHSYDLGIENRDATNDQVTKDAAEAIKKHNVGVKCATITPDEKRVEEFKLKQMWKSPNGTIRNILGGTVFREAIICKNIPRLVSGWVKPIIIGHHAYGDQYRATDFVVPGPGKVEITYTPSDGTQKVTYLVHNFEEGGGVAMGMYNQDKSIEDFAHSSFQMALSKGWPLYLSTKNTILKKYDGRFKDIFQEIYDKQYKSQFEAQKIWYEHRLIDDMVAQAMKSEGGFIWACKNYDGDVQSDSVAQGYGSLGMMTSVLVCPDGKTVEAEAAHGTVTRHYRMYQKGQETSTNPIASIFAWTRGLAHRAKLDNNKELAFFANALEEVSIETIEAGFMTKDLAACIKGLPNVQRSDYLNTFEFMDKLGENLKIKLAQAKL
#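 IDH1-R132H (0.5 ug/mL) preincubated 30 min with compound, then NADPH (0.016 mM) and alpha-KG (2 mM) added; 80 min at RT, pH 7.5. Remaining NADPH coupled via diaphorase/resazurin to fluorescence (540/590 nm); concentration-response curves normalized to no-enzyme control.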
# Nrf2 activator = Nrf2 pathway activation; AREc32 ARE-luciferase reporter (MCF7-derived line), luminescence, 24 h; Potency, µM (highest dose often 46.1 µM), for inactives: at the highest dose activation, hits mostly activators; 410,000 tested, 0.31% active; further: % of control where 0% means no effect; nearly all actives have a fitted effect of over 65% in size
#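 Steps: seed AREc32_Fluc cells (1000/well, 5% FBS OPTI-MEM); incubate overnight at 37 deg C; add 23 nL compound; incubate 24 hr; add Steady-Glo; hold 30 min RT; read luminescence.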
# Starred values were filed as active, the others as inactive; ? = inconclusive; . = no result shown; [ ] = remark or other dose. Compounds with a hit are over-represented: about 3.8% of the library has one in this group of screens. The call rests on the fitted dose curve; in most records, active means well fitted curve in the direction sought with a large enough effect; inconclusive means small, poorly fitted or top-dose-only effect, or another doubt; inactive means no such curve, though single readings can be large; an effect the other way counts as inactive or inconclusive. Potency means the concentration at half of the fitted maximal effect.
SMILES,A549 viability,Nrf2 block,ELG1 DNA repair,mIDH1 inhibitor,Nrf2 activator
CCCn1c2ccccc2c2nnc(SC(CC)C(=O)Nc3cc(C)on3)nc21 (stereo not given),-20%,?,23µM*,0%,4%
COc1ccccc1CNC(=O)C(CC(C)C)NC(=O)C1CCC(C)CC1 (stereo not given),6%,?,-3%,5%,4%
COc1ccc(OC)c(NC(=O)Cn2c(=O)n(-c3ccc(Cl)cc3)c(=O)c3c(C)c(C)sc32)c1,-15%,2%[9.27 µM],.,-26%,-1%
COc1ccc(CN2CCN(S(=O)(=O)c3ccc(NC(C)=O)cc3)CC2)cc1OC,13%,-34%,-23%,8%,0%
CC(C)c1cc(NCC2CCCO2)n2c(nc3ccccc32)c1C#N (stereo not given),-10%,?,16µM*,4%,0%
Cc1cc2c(s1)c1cnn(Cc3cccc(Cl)c3F)c(=O)c1n2C,-2%,7%,.,.,.
Cc1noc(C)c1COc1ccccc1C(=O)NNC(=O)c1ccccc1F,2%,-1%,5%,3%,10µM*
COc1ccc(Oc2c(C=O)c3ccccc3n2C)cc1,-17%,-9%,-11%,6%,2%
COc1ccc(CCN(C)c2ncnc3sccc23)cc1OC,5%,?,?,12%,3%
Cc1ccc(C(=O)Nc2ccccc2C(=O)N2CC3(C)CC2CC(C)(C)C3)cc1 (stereo not given),-16%,-27%,23µM*,1%,0%
COc1cccc(CN2CCC2(C)C(=O)Nc2cccc3cccnc23)c1OC (stereo not given),.,.,.,.,-2%
O=C(COc1ccc(Br)cc1)Nc1ccc(CN2CCOCC2)cc1,-9%,23µM*,-5%,3%,0%
CCc1nc(Nc2ccc(F)c(Cl)c2)c2c3c(sc2n1)CCCC3,2%,?,.,-2%,3%
O=S(=O)(c1ccc2ncsc2c1)N1CCN(c2nc(-c3cccs3)nc3ccccc23)CC1,-3%,?,.,.,.
Cc1cc2nc3ccc(=[N+](C)C)cc-3sc2cc1N,-20%,?,0.65µM*,42%,-2%
O=C(c1ccco1)N(CCCN1CCOCC1)c1nc(-c2ccc(Cl)cc2)cs1,-14%,?,21µM*,4%,4%
Cc1cccc(NC(=O)c2sc3nc4c(cc3c2N)CN(C(C)C)CC4)c1,-14%,16µM*,.,0%,4%
CC(=O)C(C)n1c(CN(C)Cc2ccccc2)nc2c1c(=O)n(C)c(=O)n2C (stereo not given),-2%,?,2%,-3%,4%
CC(C)CC(=O)NC(c1cccs1)c1ccc2cccnc2c1O (stereo not given),?,21µM*,-19%,5%,4%
CN(C)c1nc(NCc2ccccc2)nc(SCC(=O)Nc2ccccc2)n1,-11%,23µM*,?,-3%,0%
O=C(NCC(c1cccnc1)N1CCc2ccccc21)c1ccc(F)cc1 (stereo not given),6%,?,.,0%,4%
CCOC(=O)N1CCN(CC(=O)Nc2nc3ccc(OC)cc3s2)CC1,1%,1%,15µM*,10%,2%
CCn1c(C(=O)N2CCC(C(=O)N3CCN(c4ccc(OC)cc4)CC3)CC2)cc2sccc21,-7%,?,.,8%,1%
Cc1ccc(C(=O)NC(=C(Cl)Cl)S(=O)(=O)c2ccc(Cl)cc2)cc1,?,?,0%,3%,?
CC1=NN(c2ccccc2)C(=O)/C1=C/C=C/C=C/N(C)C,10µM*,?,-21%,6%,4%
SMILES,A549 viability,Nrf2 block,ELG1 DNA repair,mIDH1 inhibitor,Nrf2 activator
C=C(C)CSc1nc2c(c(=O)[nH]c(=O)n2C)n1Cc1ccccc1,6%,5.8µM*,?,-1%,2%
O=C(Nc1ccc(S(=O)(=O)N2CCCCC2)cc1)c1ccc(F)cc1,-8%,29µM*,?,12%,-1%
COc1cc(-c2nnc(SCC(=O)N3c4ccccc4Sc4ccccc43)o2)cc(OC)c1OC,-8%,?,7.3µM*,3%,-1%
Cc1ccc(-c2csc3ncnc(SCC(=O)Nc4nnc(C)s4)c23)cc1,-18%,?,-1%,-4%,0%
[O-][n+]1onc2c1CCc1c-2nn(-c2ccccc2Cl)[n+]1[O-],-3%,?,?,4%,?
CCC(C(=O)Nc1cccc(-c2cn3cccnc3n2)c1)c1ccccc1 (stereo not given),3%,.,.,0%,6%
C[C@H](CO)N1C[C@H](C)[C@@H](CN(C)S(=O)(=O)c2ccc(F)cc2)Oc2c(NS(=O)(=O)c3ccc(F)cc3)cccc2C1=O,-2%,-17%,-12%,0%,0%
COc1ccc(-c2cnc(N)nc2-c2ccc(OC)cc2O)cc1,-1%,?,23µM*,23%,-1%
COc1ccc(C2=NN(C(=O)c3cccs3)C(c3ccccc3O)C2)cc1 (stereo not given),?,23µM*,?,0%,0%
Cc1nc2ccccc2c2oc(C(=O)NC3CC3)cc12,3%,?,-1%,13%,5%
CC(C)COCc1ccc(O)c2ncccc12,1%,-1%,21µM*,-3%,13%
O=C(Cn1[nH]c(=O)c2ccccc2c1=O)NCCN1C(=O)S/C(=C\c2ccccc2)C1=O,-10%,?,?,-9%,13µM*
O=S(=O)(NCC(c1ccco1)N1CCN(c2ccccc2F)CC1)c1ccc2c(c1)OCCO2 (stereo not given),-8%,-22%,16µM*,-2%,1%
CCCc1c(C(=O)Nc2cc(C(C)(C)C)on2)cnn1-c1ccccc1,0%,6.5µM*,?,8%,0%
c1ccc(N2CCN(c3ncnc4c3oc3ccccc34)CC2)cc1,-1%,-19%,?,7%,0%
O=S(=O)(c1ccc2c(c1)CCC2)N1CCN(c2nc(-c3ccccc3)nc3ccccc23)CC1,-3%,?,.,.,.
COc1ccc(NC(=O)c2cc3c(=O)n(Cc4cccs4)ccc3nc2C)c(OC)c1,-1%,-26%,.,8%,6%
Cc1nn(-c2cc(C(F)(F)F)ccc2Cl)c2nc(C(Cl)(Cl)Cl)[nH]c(=O)c12,-5%,?,21µM*,-6%,-1%
Cc1cc(C)c(C)c(S(=O)(=O)N2CCC(C(=O)Nc3ccc(S(=O)(=O)N4CCOCC4)cc3)CC2)c1C,-10%,?,12µM*,-1%,4%
O=C1Cc2cc(S(=O)(=O)N3CCN(c4ccc([N+](=O)[O-])cc4)CC3)ccc2N1,-4%,31%,.,.,.
COc1ccc(C)cc1NC(=O)CNC(c1ccccc1)c1ccc(C)cc1 (stereo not given),-18%,7%,6.5µM*,38%,0%
Cc1nc2ccn(Cc3ccccc3)c(=O)c2cc1C(=O)N1CCN(c2ccc(F)cc2)CC1,0%,?,6.5µM*,-4%,0%
O=C(NNc1ccccc1)c1sc2ccccc2c1Cl,9%,17%,.,.,.
COc1ccc(C2CC(O)(c3ccccc3)Oc3c(C)ccc(C(C)C)c32)cc1 (stereo not given),9%,-21%,.,.,.

# Screening data from PubChem BioAssay.
